A short description of assay [1]: compounds altering viability of human ES cells (AID 493140).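 Further: cells exposed to compounds for four days before counting.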 Conditions: human embryonic stem cell survival screen; stronger effect = higher value.
Assay [2] can be described thus: P. berghei load reduction in hepatocytes – cell-based, HepG2, luciferase luminescence, HepG2 viability, primary screen (AID 624349; in the data active means parasite load remaining mostly below about 12%, no sharp cut-off; inactive means mostly above about 10%;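 further: 100% = mean of DMSO negative control wells on the same plate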). Conditions: P. berghei liver stage in HepG2, luciferase luminescence, concentration not given here; parasite load remaining: stronger effect = lower value; viability: measured here: HepG2 viability without parasites.
Assay [3] has as its system Hepatitis C virus NS3 helicase. Briefly: blockers of NS3h binding to ssDNA – biochemical, fluorescence polarization, LOPAC1280 library, primary screen (AID 687035; in the data active means inhibition above about 37%). Conditions: Purified HCV NS3 helicase, Cy5-dT15 ssDNA binding fluorescence polarization; stronger effect = higher value; concentration not given here.
A short description of assay [4]: compounds altering Cy5-DNA-NS3h complex signal – biochemical, LOPAC1280, artefact control for HCV NS3 helicase inhibitor project (AID 687037). Conditions: Cy5-DNA-NS3h complex fluorescence interference counterscreen.
The subject of assay [5] is Neuropilin-2 / VEGF-C interaction (human). Briefly: small molecules blocking Neuropilin-2/VEGF-C interaction – biochemical, microplate binding format, z-score (AID 743281). Conditions: microplate NRP2/VEGF-C binding assay; stronger effect = lower value.

Activity calls are given as the source filed them. Unless noted, how the calls were made is not given here.

On to `CC1CC[C@]2(NC1)O[C@H]1C[C@H]3[C@@H]4CC[C@H]5C[C@@H](O)CC[C@]5(C)[C@H]4CC[C@]3(C)[C@H]1[C@@H]2C` (stereo not given in full), for which the survival in assay [1] was 5.67 (inactive). Besides, in assay [2], the parasite load remaining was 77.7% (inactive) and the viability came to 73.9%.
As for `C=CCN1CC[C@]23c4c5ccc(O)c4O[C@H]2/C(=N\NC(=O)c2ccccc2)CC[C@@]3(O)[C@H]1C5`, in assay [3], the inhibition is -6% (inactive). The fluorescence ratio (interference) in assay [4] is 0.9 (inactive).
For `CCC(C)C1OC2(C=CC1C)CC1CC(CC=C(C)C(OC3CC(OC)C(OC4CC(OC)C(O)C(C)O4)C(C)O3)C(C)C=CC=C3COC4C(O)C(C)=CC(C(=O)O1)C34O)O2` (stereo not given), the survival in assay [1] is 3.5 (inactive).
The same measure, in the same setting: in the case of `O=P(O)(O)Cc1ccccc1` it was 126 (inactive).
On the same count and under the same terms, in the case of `CC(=O)OC(C)C(C)C(=O)OC[C@]12C(C)[C@H]3O[C@@H]1C[C@]1(C)C(=CCC4[C@@]5(C)CCC(OC6O[C@H](C(=O)O)[C@H](O[C@H]7O[C@@H](CO)[C@@H](O)[C@@H](O)[C@@H]7O)[C@H](O)[C@H]6O[C@@H]6OO[C@@H](O)[C@H](O)[C@@H]6O)[C@](C)(CO)C5CC[C@]41C)[C@@H]2CC3(C)C` (stereo not given in full) it was 2.17 (inactive).
As to `CC[C@@H]1/C=C\C=C\C[C@H](C)[C@@H](O)[C@@H](C)C(=O)[C@H](C)[C@@H](O)[C@H](C)C(=O)[C@H](C)[C@@H](O)[C@H](C)/C=C/C(=O)O[C@H]2[C@@H](C)[C@@H](CC1)O[C@@]1(CC[C@@H](C)[C@@H](C[C@H](C)O)O1)[C@@H]2C`, in assay [5], the outcome was inactive.
Take `C=CCN1CC[C@]23c4c5ccc(O)c4O[C@@H]2/C(=N\N=C2\CC[C@@]4(O)C6Cc7ccc(O)c8c7[C@@]4(CCN6CC=C)[C@@H]2O8)CC[C@@]3(O)C1C5`: the inhibition in assay [3] was -6% (inactive). For the same compound, in assay [4], the fluorescence ratio (interference) is 0.9 (inactive).
As for `O=C1Nc2ccc3ncsc3c2/C1=C/c1cnc[nH]1`, in assay [2], the parasite load remaining was 86.4% (inactive) and the viability stood at 77.5%.
`C[C@H]1O[C@@H](OC2CC[C@]3(C=O)[C@H]4CC[C@]5(C)[C@@H](C6=CC(=O)OC6)CC[C@@]5(O)[C@@H]4CC[C@]3(O)C2)C[C@H](O)[C@@H]1O` (stereo not given in full): the survival in assay [1] was 1.42 (inactive).
Same read-out and setting: in the case of `CCCCCCCCCCCCC/C=C/[C@@H](O)[C@@H](N)COP(=O)([O-])OCC[N+](C)(C)C` it was 95.8 (inactive).
Consider `C[C@@H](N)[C@H](O)c1ccccc1`, for which the survival in assay [1] was 4.42 (inactive). In assay [2], the parasite load remaining was 62.7% (inactive) and the viability was found to be 76%.
Turning to `CC(C)C1C(=O)N2CCCC2C2(O)OC(NC(=O)C3CC4c5cccc6[nH]cc(c56)CC4N(C)C3)(C(C)C)C(=O)N12` (stereo not given), the survival in assay [1] is 8 (inactive).
On the same count and under the same terms, the figure for `CN1C2CCC1CC(OC1c3ccccc3CCc3ccccc31)C2` (stereo not given) is 0.75 (inactive); for `CN[C@@H]1CC2(C)OC([C@@H]1OC)n1c3ccccc3c3c4c(c5c6ccccc6n2c5c31)C(=O)NC4` (stereo not given in full) it is 0.333 (inactive).
Same read-out and setting: the figure for `CCN(CC)C(=O)N[C@H]1C[C@@H]2c3cccc4[nH]cc(c34)C[C@H]2N(C)C1` is 6 (inactive).
On to `COC1=C[C@H]2C3=C([C@H]2C1=O)[C@@H](NC(C)=O)CCc1cc(OC)c(OC)c(OC)c13`, for which the survival in assay [1] is 13.2 (inactive). In assay [2], the parasite load remaining was 78.4% (inactive) and the viability was found to be 74.3%.
For `C=C[C@@H]1CN2CCC1C[C@@H]2[C@H](O)c1ccnc2ccccc12` (stereo not given in full) the same measures were 3.33 (inactive), 71% (inactive) and 77.6%.
`CN(C(Cc1ccc(OOSOc2cccc3cnccc23)cc1)C(=O)N1CCN(c2ccccc2)CC1)S(=O)(=O)c1cccc2cnccc12` (stereo not given): in assay [2], the parasite load remaining was 43.1% (inactive) and the viability was 153%.

(Values after PubChem BioAssay.)
